Laboratory results from PubChem BioAssay AID623996 (NMMLSC, 2012).
Potency and affinity values are given separately. Unmarked numbers belong to inactive results. The source made the active and inactive calls.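 How the source made its calls: active means fitted concentration giving half the maximal Nile Red retention below 100 µM; inactive means the rest.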

Each compound was assayed against Multidrug resistance protein CDR1 (Candida albicans) (UniProt P43071) (assay: CaCdr1 efflux pump inhibitor potency, dose response, singleplex, Cherry Pick2 set (AID 623996)). Details: S. cerevisiae AD/CaCDR1, Nile Red efflux inhibition, flow cytometry; series mostly up to 100 µM; efflux inhibition response: at the top concentration.
Multidrug resistance protein CDR1 (Candida albicans), sequence (P43071 whole entry, looked up): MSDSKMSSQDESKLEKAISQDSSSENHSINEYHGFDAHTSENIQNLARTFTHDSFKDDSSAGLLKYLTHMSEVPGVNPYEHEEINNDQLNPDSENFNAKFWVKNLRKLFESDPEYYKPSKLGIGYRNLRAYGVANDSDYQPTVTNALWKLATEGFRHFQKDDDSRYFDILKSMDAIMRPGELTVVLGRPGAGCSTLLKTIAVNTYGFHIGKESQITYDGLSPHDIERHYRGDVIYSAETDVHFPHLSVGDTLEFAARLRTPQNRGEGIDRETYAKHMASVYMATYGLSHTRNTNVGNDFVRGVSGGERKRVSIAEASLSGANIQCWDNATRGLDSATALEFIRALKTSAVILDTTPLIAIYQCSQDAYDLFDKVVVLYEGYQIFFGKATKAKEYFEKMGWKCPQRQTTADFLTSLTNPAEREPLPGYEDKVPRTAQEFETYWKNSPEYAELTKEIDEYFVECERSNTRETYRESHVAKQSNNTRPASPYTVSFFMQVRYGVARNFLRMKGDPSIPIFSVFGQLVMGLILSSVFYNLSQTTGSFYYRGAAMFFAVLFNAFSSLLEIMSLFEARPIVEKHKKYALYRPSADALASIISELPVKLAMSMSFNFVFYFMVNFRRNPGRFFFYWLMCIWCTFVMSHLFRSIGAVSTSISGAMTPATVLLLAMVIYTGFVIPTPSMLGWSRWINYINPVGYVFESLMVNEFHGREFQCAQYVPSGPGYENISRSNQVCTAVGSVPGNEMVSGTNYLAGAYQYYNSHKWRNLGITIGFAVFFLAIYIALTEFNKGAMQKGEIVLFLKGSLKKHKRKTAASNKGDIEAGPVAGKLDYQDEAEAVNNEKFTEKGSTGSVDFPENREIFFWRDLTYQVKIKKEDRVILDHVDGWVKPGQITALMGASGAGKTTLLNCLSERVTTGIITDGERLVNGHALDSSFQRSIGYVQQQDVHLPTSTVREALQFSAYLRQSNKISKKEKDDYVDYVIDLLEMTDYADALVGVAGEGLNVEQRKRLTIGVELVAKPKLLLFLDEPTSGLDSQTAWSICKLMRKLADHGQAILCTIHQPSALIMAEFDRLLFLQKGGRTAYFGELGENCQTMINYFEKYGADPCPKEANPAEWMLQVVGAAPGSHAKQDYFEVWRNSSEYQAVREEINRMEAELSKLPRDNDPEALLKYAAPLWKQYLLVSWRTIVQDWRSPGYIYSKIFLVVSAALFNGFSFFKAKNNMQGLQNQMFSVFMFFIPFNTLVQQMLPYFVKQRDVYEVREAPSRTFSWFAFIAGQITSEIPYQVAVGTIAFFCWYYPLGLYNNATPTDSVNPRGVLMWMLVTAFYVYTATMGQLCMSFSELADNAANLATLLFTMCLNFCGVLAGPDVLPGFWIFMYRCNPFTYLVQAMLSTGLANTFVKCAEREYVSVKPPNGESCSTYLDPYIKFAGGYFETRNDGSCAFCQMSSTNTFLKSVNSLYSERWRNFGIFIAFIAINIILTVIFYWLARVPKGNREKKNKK

Row | Structure (SMILES) | efflux inhibition response | outcome
1 | OCCN1CCN(CC/C=C2/c3ccccc3Sc3ccc(C(F)(F)F)cc32)CC1 | 2.54% | –
2 | C[C@@]12C(=O)Nc3ccc(Cl)cc3C(=O)N1[C@H]1c3cc(Cl)ccc3OC[C@@H]1[C@@H]2c1ccccc1 | 1.33% | –
3 | CN1Cc2cc(C(=O)c3ccccc3O)cnc2NC1=O | -3.93% | –
4 | Cc1ccc(O)c(C(=O)c2cnc3c(c2)CN(C)C(=O)N3)c1 | 0.64% | –
5 | O=C1C(Cc2ccccc2)Nc2ncnc(N3CCN(c4ccccc4)CC3)c2N1Cc1ccccc1 (stereo not given) | 17.1% | –
6 | CCCCNC(=O)C1CCC(CNc2nc(=S)[nH]c3ccccc23)CC1 (stereo not given) | 0.84% | –
7 | COc1ccc(C(=O)OCCc2ccc(O)cc2)cc1 | -2.8% | –
8 | COc1cc(OC)c2ccc(=O)oc2c1C(CCN1CCCCC1)c1ccc(N(C)C)cc1 (stereo not given) | 2.07% | –
9 | CCCCN1Cc2cc(C(=O)c3cc(F)ccc3O)cnc2NC1=O | – | inactive
10 | COc1cc(OC)c2ccc(=O)oc2c1C(CCN1CCCC1)c1ccc(N(C)C)cc1 (stereo not given) | -1.94% | –
11 | COc1ccc(O)c(C(=O)c2cnc3c(c2)CN(C)C(=O)N3)c1 | 0.22% | –
12 | NS(=O)(=O)c1ccc(N2N=C(c3ccccc3)CC2c2ccc(Br)cc2)cc1 (stereo not given) | -0.8% | –
13 | CCC(Cc1ccccc1)OC(=O)c1ccccc1C(=O)O (stereo not given) | -2.73% | –
14 | O=C(NCCC1=CCCCC1)C1CCC(CNc2nc(=S)[nH]c3ccccc23)CC1 (stereo not given) | 56.5% | –
15 | Cc1cc(C)c2sc(N(CCCN(C)C)C(=O)c3ccc(Br)s3)nc2c1 | 18.1% | –
16 | NC1=NC[C@H](Cc2ccc(O)cc2)N1CCc1cc(C(F)(F)F)cc(C(F)(F)F)c1 | -1.16% | –
17 | COc1ccc2nc(NC(=O)c3cccs3)sc2c1 | -4.24% | –
18 | Cc1ccc(N2CCN(C(=O)C3CCCN(c4ncnc5c4nc4n5CCCCC4)C3)CC2)c(C)c1 (stereo not given) | -0.74% | –
19 | COc1ccc(CCOC(=O)c2ccc(N)c([N+](=O)[O-])c2)cc1 | 2.25% | –
20 | O=C(C[n+]1cc(-c2ccc(F)cc2)n2c1CCC2)N1c2ccccc2Sc2ccccc21 | -3.79% | –
21 | O=C(C1CCCN(c2ncnc3c2nc2n3CCCCC2)C1)N1CCN(c2cccc(Cl)c2)CC1 (stereo not given) | -1.77% | –
22 | O=C(c1ccoc1)N1CCC2(CC1)Oc1ccc(F)cc1C(=O)C21CC(c2ccccc2)=NO1 (stereo not given) | 140% | –
23 | N#CC(C(=O)NCc1ccccc1)c1nc2ccccc2nc1N1CCCC1 (stereo not given) | -3.17% | –
24 | Cc1cccc2sc(N(CCCN(C)C)C(=O)c3ccc(Cl)s3)nc12 | -1.4% | –
25 | CCCCCCCCCC[N+](C)(C)CC/C=C1/c2ccccc2Sc2ccc(Cl)cc21 | 164% | –
26 | COc1ncccc1C(=O)NC1CCCc2c1cnn2-c1cc(C)cc(C)c1 (stereo not given) | -0.65% | –
27 | Cc1ccc(CN2C(=O)C(CC(C)C)Nc3ncnc(N4CCN(c5ccccc5)CC4)c32)cc1 (stereo not given) | -4.11% | –
28 | NS(=O)(=O)c1ccc(N2N=C(c3ccccc3)CC2c2cccc(Br)c2)cc1 (stereo not given) | -1.26% | –
29 | COc1ccc(C2CC(c3ccccc3)=NN2c2ccc(S(N)(=O)=O)cc2)cc1 (stereo not given) | -4.35% | –
30 | O=C(Nc1ccccc1)C1=C[C@@H](c2ccc(Br)cc2)C[C@@H](OCCCCO)O1 | -3.79% | –
